Reference: the supplement of paper PMC7411054
Structures can show the parent of a compound that is named as a salt.

Columns and labels:
Conditions in all cases: treatment time: 24 h
A549-ACTB-RAB5A [1] = test: lowest phenotypically active concentration; higher = less potent
How it was run: (§1)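 Live-cell features were measured per well and normalised to solvent control wells after fifteen gene-edited A549, HepG2 and WPMY1 reporter lines had been treated for 24 h at 0.3, 1, 3 or 9 µM in four wells each. A condition was deviating when ≥3 of 4 wells sat beyond the 95th percentile of control Euclidean distances. It was reproducible when the median replicate Pearson correlation exceeded the 95th percentile of non-replicates. Phenotypic activity demanded both.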

A549-CANX-COX4 [2] = test: as above
How it was run: as §1

A549-GM130-SQSTM1 [3] = test: as above
How it was run: as §1

A549-TP53BP1-CLTA [4] = test: as above
How it was run: as §1

A549-TUBA1B-RELA [5] = test: as above
How it was run: as §1

A549-ACTB-RAB5A [6] = test: phenotypically active (imaging signature differs from DMSO and reproducible) at any of 0.3-9 uM (binary (1 = active, 0 = inactive)); higher = active
How it was run: as §1

A549-CANX-COX4 [7] = test: as above
How it was run: as §1

A549-GM130-SQSTM1 [8] = test: as above
How it was run: as §1

A549-TP53BP1-CLTA [9] = test: as above
How it was run: as §1

A549-TUBA1B-RELA [10] = test: as above
How it was run: as §1

HepG2-ACTB-RAB5A = test: as above
How it was run: as §1

HepG2-CANX-COX4 = test: as above
How it was run: as §1

HepG2-GM130-SQSTM1 = test: as above
How it was run: as §1

HepG2-TP53BP1-CLTA = test: as above
How it was run: as §1

HepG2-TUBA1B-RELA = test: as above
How it was run: as §1

WPMY1-ACTB-RAB5A = test: as above
How it was run: as §1

WPMY1-CANX-COX4 = test: as above
How it was run: as §1

WPMY1-GM130-SQSTM1 = test: as above
How it was run: as §1

WPMY1-TP53BP1-CLTA = test: as above
How it was run: as §1

WPMY1-TUBA1B-RELA = test: as above
How it was run: as §1

Compound | lowest phenotypically active concentration (A549-ACTB-RAB5A [1]) [µM] | lowest phenotypically active concentration (A549-CANX-COX4 [2]) [µM] | lowest phenotypically active concentration (A549-GM130-SQSTM1 [3]) [µM] | lowest phenotypically active concentration (A549-TP53BP1-CLTA [4]) [µM] | lowest phenotypically active concentration (A549-TUBA1B-RELA [5]) [µM] | phenotypically active (A549-ACTB-RAB5A [6]) | phenotypically active (A549-CANX-COX4 [7]) | phenotypically active (A549-GM130-SQSTM1 [8]) | phenotypically active (A549-TP53BP1-CLTA [9]) | phenotypically active (A549-TUBA1B-RELA [10]) | phenotypically active (HepG2-ACTB-RAB5A) | phenotypically active (HepG2-CANX-COX4) | phenotypically active (HepG2-GM130-SQSTM1) | phenotypically active (HepG2-TP53BP1-CLTA) | phenotypically active (HepG2-TUBA1B-RELA) | phenotypically active (WPMY1-ACTB-RAB5A) | phenotypically active (WPMY1-CANX-COX4) | phenotypically active (WPMY1-GM130-SQSTM1) | phenotypically active (WPMY1-TP53BP1-CLTA) | phenotypically active (WPMY1-TUBA1B-RELA)
COc1cc(Br)c(Nc2nc(-c3c(C)nc4ncccn34)cs2)c(Br)c1 | 1 | 1 | 1 | 1 | 1 | 1 (active) | 1 (active) | 1 (active) | 1 (active) | 1 (active) | 1 (active) | 1 (active) | 1 (active) | 1 (active) | 1 (active) | 1 (active) | 1 (active) | 1 (active) | 1 (active) | 1 (active)
Cc1ccc(NC(=O)c2ccc(CN3CCN(C)CC3)cc2)cc1Nc1nc(-c2cccnc2)cs1 [masitinib] | 3 | 9 | 3 | 9 | 3 | 1 (active) | 1 (active) | 1 (active) | 1 (active) | 1 (active) | 1 (active) | 1 (active) | 1 (active) | 1 (active) | 1 (active) | 1 (active) | 1 (active) | 1 (active) | 1 (active) | 1 (active)
O=C(c1cccc(Cl)c1F)N1CCN(Cc2cccc(Nc3nccs3)n2)CC1 | ≤ 0.3 | 1 | 1 | 1 | 1 | 1 (active) | 1 (active) | 1 (active) | 1 (active) | 1 (active) | 1 (active) | 1 (active) | 1 (active) | 1 (active) | 1 (active) | 1 (active) | 1 (active) | 1 (active) | 1 (active) | 1 (active)
Nc1ccn([C@@H]2O[C@H](CO)[C@@H](O)[C@@H]2O)c(=O)n1 [cytarabine] | ≤ 0.3 | ≤ 0.3 | ≤ 0.3 | ≤ 0.3 | ≤ 0.3 | 1 (active) | 1 (active) | 1 (active) | 1 (active) | 1 (active) | 1 (active) | 1 (active) | 1 (active) | 1 (active) | 1 (active) | 1 (active) | 1 (active) | 1 (active) | 1 (active) | 1 (active)
NC(=O)Nc1cc(-c2cccc(F)c2)sc1C(=O)N[C@H]1CCCNC1 [AZD 7762 hydrochloride] | 1 | 1 | ≤ 0.3 | ≤ 0.3 | ≤ 0.3 | 1 (active) | 1 (active) | 1 (active) | 1 (active) | 1 (active) | 1 (active) | 1 (active) | 1 (active) | 1 (active) | 1 (active) | 1 (active) | 1 (active) | 1 (active) | 1 (active) | 1 (active)
Cc1noc(C)c1-c1cc(O)cc(C(O)c2ccccc2)c1 (stereo not given) | 1 | 9 | 3 | 3 | 3 | 1 (active) | 1 (active) | 1 (active) | 1 (active) | 1 (active) | 1 (active) | 1 (active) | 1 (active) | 1 (active) | 1 (active) | 1 (active) | 1 (active) | 1 (active) | 1 (active) | 1 (active)
CS(=O)(=O)c1cccc(CNc2nc(Nc3ccc4c(c3)CCC(=O)N4)ncc2C(F)(F)F)c1 | 3 | 3 | 3 | 3 | 3 | 1 (active) | 1 (active) | 1 (active) | 1 (active) | 1 (active) | 1 (active) | 1 (active) | 1 (active) | 1 (active) | 1 (active) | 1 (active) | 1 (active) | 1 (active) | 1 (active) | 1 (active)
Cc1cc(/N=N/c2ccc(S(=O)(=O)Nc3ccccn3)cc2)c(N)cc1O | 9 | 9 | 9 | 9 | 9 | 1 (active) | 1 (active) | 1 (active) | 1 (active) | 1 (active) | 1 (active) | 1 (active) | 1 (active) | 1 (active) | 1 (active) | 1 (active) | 1 (active) | 1 (active) | 1 (active) | 1 (active)
CC[C@@H]1C(=O)N(C)c2cnc(Nc3ccc(C(=O)NC4CCN(C)CC4)cc3OC)nc2N1C1CCCC1 | ≤ 0.3 | ≤ 0.3 | 1 | ≤ 0.3 | ≤ 0.3 | 1 (active) | 1 (active) | 1 (active) | 1 (active) | 1 (active) | 1 (active) | 1 (active) | 1 (active) | 1 (active) | 1 (active) | 1 (active) | 1 (active) | 1 (active) | 1 (active) | 1 (active)
Clc1ccc(C2(c3ccc(-c4cn[nH]c4)cc3)CCNCC2)cc1 | ≤ 0.3 | ≤ 0.3 | ≤ 0.3 | ≤ 0.3 | ≤ 0.3 | 1 (active) | 1 (active) | 1 (active) | 1 (active) | 1 (active) | 1 (active) | 1 (active) | 1 (active) | 1 (active) | 1 (active) | 1 (active) | 1 (active) | 1 (active) | 1 (active) | 1 (active)
Nc1ccc(-c2ccc3ncc4ccc(=O)n(-c5cccc(C(F)(F)F)c5)c4c3c2)cn1 [Torin 2] | ≤ 0.3 | ≤ 0.3 | ≤ 0.3 | ≤ 0.3 | ≤ 0.3 | 1 (active) | 1 (active) | 1 (active) | 1 (active) | 1 (active) | 1 (active) | 1 (active) | 1 (active) | 1 (active) | 1 (active) | 1 (active) | 1 (active) | 1 (active) | 1 (active) | 1 (active)
COc1ccc(-c2ccc3ncc4c(c3c2)n(-c2ccc(N3CCNCC3)c(C(F)(F)F)c2)c(=O)n4C)cn1 | ≤ 0.3 | ≤ 0.3 | ≤ 0.3 | ≤ 0.3 | ≤ 0.3 | 1 (active) | 1 (active) | 1 (active) | 1 (active) | 1 (active) | 1 (active) | 1 (active) | 1 (active) | 1 (active) | 1 (active) | 1 (active) | 1 (active) | 1 (active) | 1 (active) | 1 (active)
Cc1ncc(-c2ccnc(Nc3ccc(S(C)(=O)=O)cc3)n2)n1C(C)C | ≤ 0.3 | ≤ 0.3 | ≤ 0.3 | ≤ 0.3 | ≤ 0.3 | 1 (active) | 1 (active) | 1 (active) | 1 (active) | 1 (active) | 1 (active) | 1 (active) | 1 (active) | 1 (active) | 1 (active) | 1 (active) | 1 (active) | 1 (active) | 1 (active) | 1 (active)
Cc1cn(CCN2CCN(c3ccccc3-c3cc(C#N)cc(C(=O)NCCCN4CCCC4)c3)CC2)c2ccccc12 | 1 | 3 | 1 | 3 | 1 | 1 (active) | 1 (active) | 1 (active) | 1 (active) | 1 (active) | 1 (active) | 1 (active) | 1 (active) | 1 (active) | 1 (active) | 1 (active) | 1 (active) | 1 (active) | 1 (active) | 1 (active)
O=C(CCCCSc1nc(-c2ccc(-c3ccccc3)cc2)cc(=O)[nH]1)NO | ≤ 0.3 | 1 | ≤ 0.3 | ≤ 0.3 | ≤ 0.3 | 1 (active) | 1 (active) | 1 (active) | 1 (active) | 1 (active) | 1 (active) | 1 (active) | 1 (active) | 1 (active) | 1 (active) | 1 (active) | 1 (active) | 1 (active) | 1 (active) | 1 (active)
C[C@H]1COCCN1c1cc(C2(S(=O)(=O)C3CC3)CC2)nc(-c2ccc(NC(=S)NCCO)cc2)n1 | ≤ 0.3 | ≤ 0.3 | ≤ 0.3 | ≤ 0.3 | ≤ 0.3 | 1 (active) | 1 (active) | 1 (active) | 1 (active) | 1 (active) | 1 (active) | 1 (active) | 1 (active) | 1 (active) | 1 (active) | 1 (active) | 1 (active) | 1 (active) | 1 (active) | 1 (active)
CC(=O)c1c(C)c2cnc(Nc3ccc(N4CCNCC4)cn3)nc2n(C2CCCC2)c1=O | ≤ 0.3 | ≤ 0.3 | ≤ 0.3 | ≤ 0.3 | ≤ 0.3 | 1 (active) | 1 (active) | 1 (active) | 1 (active) | 1 (active) | 1 (active) | 1 (active) | 1 (active) | 1 (active) | 1 (active) | 1 (active) | 1 (active) | 1 (active) | 1 (active) | 1 (active)
C[C@@H](CN1CCC(n2c(=O)[nH]c3cc(Cl)ccc32)CC1)NC(=O)c1ccc2ccccc2c1 | 3 | 9 | 3 | 9 | 3 | 1 (active) | 1 (active) | 1 (active) | 1 (active) | 1 (active) | 1 (active) | 1 (active) | 1 (active) | 1 (active) | 1 (active) | 1 (active) | 1 (active) | 1 (active) | 1 (active) | 1 (active)
Fc1ccccc1CNCc1ccc(-c2ccnc3[nH]ccc23)cc1 [OXA 06 dihydrochloride] | ≤ 0.3 | 1 | 3 | 1 | 1 | 1 (active) | 1 (active) | 1 (active) | 1 (active) | 1 (active) | 1 (active) | 1 (active) | 1 (active) | 1 (active) | 1 (active) | 1 (active) | 1 (active) | 1 (active) | 1 (active) | 1 (active)
O=C(OC12CC3CC(CC(C3)C1)C2)c1ccc(NCc2cc(O)ccc2O)cc1 [Adaphostin] | 1 | 9 | 9 | 9 | 3 | 1 (active) | 1 (active) | 1 (active) | 1 (active) | 1 (active) | 1 (active) | 1 (active) | 1 (active) | 1 (active) | 1 (active) | 1 (active) | 1 (active) | 1 (active) | 1 (active) | 1 (active)
CN(C)C1CCN(C(=O)c2ccc(NC(=O)Nc3ccc(-c4nc(N5CCOCC5)nc(N5CCOCC5)n4)cc3)cc2)CC1 | ≤ 0.3 | ≤ 0.3 | ≤ 0.3 | ≤ 0.3 | ≤ 0.3 | 1 (active) | 1 (active) | 1 (active) | 1 (active) | 1 (active) | 1 (active) | 1 (active) | 1 (active) | 1 (active) | 1 (active) | 1 (active) | 1 (active) | 1 (active) | 1 (active) | 1 (active)
